According to PubChem BioAssay (NCI):
The panel holds about 83,000 compounds, 20% with a hit somewhere; the sample as a whole holds those more often.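 For each line, cells grew in 96-well plates with the test compound present at a single concentration for 48 hours.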 Active and inactive are the calls of the source. The calls were made as follows: active = growth percent below 10; inactive = the rest.

These compounds were tested on ACHN renal (assay: NCI-60 one-dose screen, 48 h (100 = growth as untreated, 0 = no growth, -100 = all killed)). Conditions: 10 µM unless noted.

Question: For COc1ccc(N(c2nc(-c3ccc([N+](=O)[O-])cc3)cs2)C(C)C)cc1, which growth is on record?
Answer: The growth was 89% (inactive).

Question: With C=C(C)[C@@H]1CC[C@]2(C)[C@H](CC[C@@H]3[C@@H]([C@@](C)(O)CCC=C(C)C)CC[C@]32C)[C@@]1(C)CCC(=O)O as the compound, how does the growth read?
Answer: The growth was 6.72% [100 µM] (active).

Question: How did the growth turn out when CCOc1ccc(S(=O)(=O)Nc2ccc3c(c2)N(S(=O)(=O)CC)CCC3)cc1 was run?
Answer: Its growth is 45% (inactive).

Question: Which growth does the source give for Cc1cnc(N)nc1OCCNC(=O)c1cccc(-c2ccc(S(=O)(=O)Nc3ccc4c(c3)N(C(=O)C3CC3)CCC4)cc2)c1 here?
Answer: The growth was 84.9% (inactive).

Question: How did the growth turn out when Fc1cc2[nH]ncc2c2c3c(c(-c4cn[nH]c4)nc12)CCCC3 was run?
Answer: The growth was 1.61% (active).

What follows are compounds tested on CAKI-1 renal in the same assay as above. Conditions: 10 µM unless noted.

Question: For O=C1CN(Cc2ccc(C(=O)NO)cc2)C(=O)[C@@H](Cc2ccccc2)N1, which growth is on record?
Answer: The growth was 94.1% (inactive).

Question: Which growth does the source give for COc1ncc(-c2ccc3nccc(C#CCCCCC(=O)NO)c3c2)cc1NS(=O)(=O)c1ccc(F)cc1F here?
Answer: The growth was 6.12% (active).

Question: Which growth does the source give for CCCCCN(CCCCC)CCCCCCCCN1CCCc2ccccc21 here?
Answer: Its growth is 54.8% (inactive).

Question: With CC1Cc2c(Cl)ncnc2N(C)c2ccc(O)cc21 (stereo not drawn) as the compound, how does the growth read?
Answer: The growth was 89.2% (inactive).

Question: For FC(F)(F)c1ccc2c(c1)Sc1ccccc1N2, which growth is on record?
Answer: The growth was 82% (inactive).

Question: For Cc1ccc2c(n1)C(=O)C(Cl)=C(Nc1ccc(N3CCN(C)CC3)cc1)C2=O, which growth is on record?
Answer: The growth was -100% (active).

Question: For CCOc1cc(/C=N\NC(=O)N/N=C/c2ccc(O)c(OCC)c2)ccc1O, which growth is on record?
Answer: Its growth is 37.9% (inactive).

Question: C1=C[C@H]2O[C@@H]1c1ccc3[nH]ccc3c12 was tested. Which growth did it give?
Answer: Its growth is 89.6% (inactive).

Question: With CC1(C)CC[C@]2(C(=O)O)CC[C@]3(C)[C@H](CC[C@@H]4[C@@]5(C)CCC(=O)C(C)(C)[C@@H]5CC[C@]43C)[C@H]2[C@H]1OC(=O)C(F)(F)F as the compound, how does the growth read?
Answer: The growth was -71.2% [100 µM] (active).

Question: For [2H]C1([2H])CCN(C(=O)C2CC2)c2cc(NS(=O)(=O)c3ccc(-c4cccc(C(N)=O)c4)cc3)ccc21, which growth is on record?
Answer: Its growth is 72.3% (inactive).

Question: Which growth does the source give for CCOC(=O)c1sc2nc(-c3cc(OC)c(OC)c(OC)c3)nc(N3CCOCC3)c2c1C here?
Answer: Its growth is 31.6% (inactive).

Question: How did the growth turn out when O=C(CCN1CCCCC1)c1ccc(Cl)cc1 was run?
Answer: Its growth is 95.2% (inactive).

Question: For O=C1CC(C(F)(F)F)Cc2nc3ccc(Br)cc3cc21 (stereo not drawn), which growth is on record?
Answer: The growth was 75.5% (inactive).

Question: For NC(=O)c1cccc(-c2ccc(S(=O)(=O)Nc3ccc4c(c3)N(C(=O)C3CC3)CCC4)cc2)c1, which growth is on record?
Answer: The growth was 72.4% (inactive).

Question: Which growth does the source give for CCOC(=O)CCC[P+](c1ccccc1)(c1ccccc1)c1ccccc1 here?
Answer: The growth was 101% (inactive).

Question: Which growth does the source give for CC1(C)CC[C@]2(C(=O)O)CC[C@]3(C)C(=CC[C@@H]4[C@@]5(C)C/C(=C/c6cccnc6)[C@H](O)C(C)(C)[C@@H]5CC[C@]43C)[C@@H]2C1 here?
Answer: The growth was 5.69% [100 µM] (active).

Question: Which growth does the source give for CCC(Br)(CC)C(=O)c1ccc(OCC(=O)O)c(Cl)c1Cl here?
Answer: The growth was 83.8% (inactive).

Question: With C#C[C@]1(O)CC[C@H]2[C@@H]3CC=C4c5nc(Nc6ccccc6[N+](=O)[O-])sc5CC[C@]4(C)[C@H]3CC[C@@]21C as the compound, how does the growth read?
Answer: Its growth is 38.9% (inactive).

Question: How did the growth turn out when O=C(N/N=C\c1cc(Cl)ccc1O)N/N=C/c1cc(Cl)ccc1O was run?
Answer: Its growth is 60.2% (inactive).

Question: For C=C(C)[C@@H]1CC[C@]2(C(=O)NCCNCCNC(=O)OC(C)(C)C)CC[C@]3(C)[C@H](CC[C@@H]4[C@@]5(C)CCC(=O)C(C)(C)[C@@H]5CC[C@]43C)[C@@H]12, which growth is on record?
Answer: The growth was 18.6% [100 µM] (inactive).

Question: Cc1cc(C)c(O)c(CNCCCNCc2cc(C)cc(C)c2O)c1 was tested. Which growth did it give?
Answer: Its growth is 62.1% (inactive).

Question: For O=C(Nc1ccc(C(=O)/C=C/c2ccc(N3CCOCC3)cc2)cc1)Nc1ccc([N+](=O)[O-])cc1, which growth is on record?
Answer: The growth was 82.6% (inactive).

Question: With C[C@H]1[C@H](C)CC[C@]2(C(=O)N3CCN(C)CC3)CC[C@]3(C)C(=CC[C@@H]4[C@@]5(C)C/C(=C/c6ccco6)C(=O)C(C)(C)[C@@H]5CC[C@]43C)[C@H]12 as the compound, how does the growth read?
Answer: The growth was 26.2% [100 µM] (inactive).

Question: Which growth does the source give for Nc1nc(Cl)c2ncn(Cc3cc4c(cc3I)OCO4)c2n1 here?
Answer: The growth was 47.5% (inactive).

Question: With CC1(C)OC2[C@@H](CNC(=O)NC(=O)NC(=O)CI)O[C@@H](n3cnc4c(NC(=O)Nc5ccccc5)ncnc43)[C@H]2O1 (stereo partly drawn) as the compound, how does the growth read?
Answer: Its growth is -69% (active).

Question: How did the growth turn out when Fc1cc2[nH]ncc2c2c3c(c(-c4cn[nH]c4C(F)(F)F)nc12)C1CCC3C1 (stereo not drawn) was run?
Answer: Its growth is -5.2% (active).

Question: CC1Cc2c(Cl)ncnc2N(C)c2ccccc21 (stereo not drawn) was tested. Which growth did it give?
Answer: Its growth is 19.3% (inactive).

Question: For C=C(C)[C@@H]1CC[C@]2(COCCCN)CC[C@]3(C)[C@H](CC[C@@H]4[C@@](C)(CCCNCCCN)[C@H](C(=C)C)CC[C@]43C)[C@@H]12, which growth is on record?
Answer: Its growth is -77.1% [100 µM] (active).
